# Source: PubChem BioAssay AID588518 (NMMLSC, 2011)
# In all, about 1,700 compounds went through this assay and about 20 (1%) were called active. Only a selection was taken, and actives are over-represented in it overall. A number with no mark means an inactive call. Rule as the data show it: active = inhibition above about 26%; inactive = the rest.
# System: Candida albicans multidrug efflux pump MDR1 (expressed in S. cerevisiae AD1-8u)
# Assay: inhibitors of Candida albicans Mdr1 efflux, confirmation, flow cytometry, singleplex, Cherry Pick1 set (AID 588518);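 also: 0% = DMSO vehicle and 100% = reference inhibitor; higher means more Nile Red retained so more efflux inhibition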
# Conditions: S. cerevisiae AD/CaMDR1, Nile Red efflux, at 10 µM, active compounds read high
row,Structure (SMILES),inhibition
1,CCCCOc1ccc(C(=O)NCC(=O)OCC(=O)c2c(N)n(C)c(=O)n(C)c2=O)cc1,-0.28%
2,CN1CCN(S(=O)(=O)c2ccc(NC(=S)NC(=O)C3CC3)cc2)CC1,-0.06%
3,Cc1nc2c(C(=O)NCc3ccc4c(c3)OCO4)c[nH]n2c(=O)c1Cc1ccccc1F,-0.28%
4,Cc1ccc2[nH]c3c(=O)n(CC(=O)NCCc4ccc(Cl)cc4)ncc3c2c1,-0.13%
5,C/C(N)=C(/C#N)C(=O)COC(=O)c1cc(-c2cccc(Br)c2)nc2ccccc12,-0.13%
6,CC(/C=N/NC(=O)c1cc(-c2ccc3ccccc3c2)n[nH]1)=C\c1ccco1,-0.25%
7,CCNC(=O)c1c(O)c2cccc3c2n(c1=O)CC3,-0.2%
8,NNC(=O)COc1ccc(C2SCCS2)cc1,-0.31%
9,CC[n+]1cc(C)ccc1/C=C/c1ccc(N(C)C)cc1,10.7%
10,CCNc1c(NS(=O)(=O)c2ccc(C3CCCCC3)cc2)c(=O)oc2ccccc12,-0.16%
11,COc1ccc(C(=O)NC(=S)Nc2ccc(N3CCCC3)cc2)cc1OC,-0.18%
12,Cc1nn(C)cc1C(=O)Nc1ccccc1Br,-0.15%
13,Cc1cccc(NC(=O)COc2ccccc2C)n1,-0.06%
14,O=C1NC(=O)C2C1C(c1ccc([N+](=O)[O-])cc1)=NN2Cc1ccccc1 (stereo unspecified),0.35%
15,Cc1cc(C)cc(NC(=O)C(OC(=O)c2ccc(O)cc2)c2ccccc2)c1 (stereo unspecified),-0.15%
16,Cc1csc(NC(=O)c2ccc(-c3ccc(Cl)cc3Cl)o2)n1,0.14%
17,Cc1ccc(OCc2cc(C(=O)N(C)CCc3ccccc3)no2)cc1C,-0.03%
18,O=C(NCc1ccccc1)C(=O)NCC1OCCN1S(=O)(=O)c1ccc(Br)cc1 (stereo unspecified),-0.13%
19,COc1ccccc1/C=C/C=N/n1c(-c2ccc(Cl)cc2Cl)n[nH]c1=S,0.32%
20,O=S(=O)(c1ccccc1)N1CCc2ccccc21,0.11%
21,CC(C)C(=O)N1CCC2(CC1)Oc1ccc(F)cc1C(=O)C21CC(c2ccccc2)=NO1 (stereo unspecified),45.9% (active)
22,COc1ccc(S(=O)(=O)N2CCOC2CNC(=O)C(=O)NCc2ccc(F)cc2)cc1 (stereo unspecified),0.32%
23,CCOC(=O)CNC(=O)CSc1nnnn1-c1cc(C)ccc1C,-0.31%
24,O=C(CNC(=O)c1ccc(-c2ccccc2)cc1)OCc1ccc(Cl)cc1,0.01%
25,Cc1nn(C)cc1N1C(=O)c2cccc3c(N)ccc(c23)C1=O,0.11%
26,COc1ccc(C(=O)C2CCCN(Cc3cccn3-c3ccccn3)C2)c(C)c1 (stereo unspecified),-0.17%

row,Structure (SMILES),inhibition
1,Cc1cc(C(=O)Nc2ccc(C)c(S(=O)(=O)N3CCOCC3)c2)c2ccccc2n1,-0.31%
2,CCc1ccc(NC(=O)Cn2ncn3c(cc4ccccc43)c2=O)cc1,-0.1%
3,O=C(OCc1ccc(-c2ccccc2)cc1)c1cccc(O)c1,-0.19%
4,COc1ccc(-c2sc3ccccc3c2-c2ccc(OCCN3CCOCC3)cc2)cc1,0.1%
5,O=C(Cn1c(COc2ccccc2)nc2ccccc21)Nc1cc(Cl)c(Cl)cc1Cl,0.02%
6,CCCCN1C(=O)/C(=C/C=C2/C=Cc3ccccc3N2CC)SC1=S,-0.28%
7,CCCc1nnc(SCC(=O)Nc2ccc(C(=O)OCC)cc2)o1,0.19%
8,COc1ccc(C(=O)NC2CCCc3c2cnn3-c2cccc(C)c2C)c(OC)n1 (stereo unspecified),-0.16%
9,O=C(CN1C(=O)C2C3CCC(C3)C2C1=O)Oc1ccc2ccccc2c1 (stereo unspecified),0.12%
10,COc1cccc(-c2sc3ccc(OC)cc3c2-c2ccc(OCCN3CCCCC3)cc2)c1,20.7%
11,COc1ccc(C(=O)NC2CC(C)(C)Cc3c2cnn3-c2ccccc2)c(OC)c1 (stereo unspecified),-0.03%
12,CCOc1ccccc1/C=c1\sc2nc(-c3ccco3)nn2c1=O,0.22%
13,CCOc1ccc(C2/C(=C(/O)c3ccc4c(c3)CC(C)O4)C(=O)C(=O)N2CCCn2ccnc2)cc1 (stereo unspecified),0.05%
14,COc1ccc2[nH]c3c(C)c4cc[n+](C)cc4c(C)c3c2c1,0.07%
15,COc1ccccc1CSc1ncc(-c2ccc([N+](=O)[O-])cc2)[nH]1,-0.17%
16,CCCCCC(=O)Nc1ccc(C(=O)N/N=C/c2ccc([N+](=O)[O-])cc2)cc1,-0.14%
17,COc1ccc2sc(-c3ccccc3OC)c(-c3ccc(OCCN4CCCC4)cc3)c2c1,5.13%
18,CSCCC(NS(=O)(=O)c1ccc(C)cc1)C(=O)N1CCCC1 (stereo unspecified),-0.25%
19,COc1cccc(NC(=O)CN(C)C(=O)/C=C/c2cc(OC)ccc2OC)c1,-0.16%
20,Cc1cc(/C=N/NC(=O)CC2(C)OCCO2)c(C)n1-c1ccc(Cl)c(Cl)c1,0.16%
21,CC12CCC(C(=O)N(c3cccc(Cl)c3)C1=O)C2(C)C (stereo unspecified),-0.13%
22,COc1ccc(NC(=S)N2CCc3cc(OC)c(OC)cc3C2)cc1,-0.21%
23,COc1ccc(/C=C(\C#N)c2c[nH]c3ccccc23)cc1,0.1%
24,CN(C)S(=O)(=O)c1cc(C(=O)Nc2ccn(C)n2)c(Cl)cc1Cl,-0.29%
25,O=C(CSc1nnc(-c2cccnc2)n1Cc1ccco1)c1ccc(Cl)c(Cl)c1,0.13%
26,CCCc1nc(N2CCN(C)CC2)c2sc(=S)n(-c3ccccc3)c2n1,-0.01%

row,Structure (SMILES),inhibition
1,O=C(CCCCCn1c(=O)[nH]c2ccccc2c1=O)NCCc1c[nH]c2ccccc12,-0.03%
2,O=C(Cc1ccc(Br)cc1)N1CCN(c2ccccn2)CC1,-0.14%
3,COc1ccccc1NC(=O)C1CCCN1S(=O)(=O)c1ccc(Cl)cc1 (stereo unspecified),-0.11%
4,Cc1ccc2c(c1)NC(=O)[C@@]1(C)[C@@H](c3ccccc3)[C@H]3COc4ccc(Cl)cc4[C@@H]3N1C2=O,-0.01%
5,Cc1ccc(Cn2nnc3c(=O)[nH]c(C4CCN(S(=O)(=O)/C=C/c5ccccc5)CC4)nc32)cc1,-0.18%
6,CSCCC(NC(=O)COc1ccccc1)C(=O)OCCOc1ccc(Br)cc1 (stereo unspecified),-0.39%
7,Cc1oc2cc3oc(=O)ccc3cc2c1C,-0.03%
8,C=CCC[C@@H](Cc1ccc(F)cc1)C(=O)OC[C@H](Cc1c[nH]c2ccccc12)NC(=O)[C@@H](CC=C)CC(=O)N(CCO)Cc1ccccc1,56.2% (active)
9,Cc1ccc(Cn2c(C)nc3c(c2=O)c2nc4ccccc4nc2n3Cc2ccco2)cc1,0.02%
10,Cc1ccc(N=C2NC(=O)/C(=C/C=C/c3ccco3)S2)cc1C,0.12%
11,CCCCCCCCCCCCCCCC(=O)OC/C=C(C)/C=C/C=C(C)/C=C/C1=C(C)CCCC1(C)C,-0.1%
12,O=C(Nc1ccc(NC(=O)c2cccs2)cc1)c1ccc2ccccc2c1,0.05%
13,CC(/C=C/c1ccccc1)=N\NC(=O)C1CC1(C)c1ccccc1 (stereo unspecified),-0.16%
14,O=C(Cc1ccccc1)NCC1OCCc2ccccc21 (stereo unspecified),-0.13%
15,CCOc1ccc(/C=C2\SC(=S)N(NC(=O)c3ccncc3)C2=O)cc1OC,-0.14%
16,CC1CCc2c(sc(NC(=O)c3ccc(Cn4cc(Br)cn4)o3)c2C(N)=O)C1 (stereo unspecified),-0.1%
17,O=C(/C=C/c1c(Cl)cccc1Cl)NCc1ccccc1,0.02%
18,CCn1c(/C=C/c2ccc([N+](=O)[O-])o2)nc2ccccc2c1=O,1.88%
19,Cc1c(CCOC(=O)CC23CC4CC(CC(C)(C4)C2)C3)sc[n+]1Cc1ccc([N+](=O)[O-])cc1,-0.01%
20,Cc1ccc(/C=C(\C#N)C(=O)Nc2cccc3ncccc23)o1,-0.29%
21,CCOc1ccc2nc(Cl)c(C3CC(c4ccccc4)=NN3C(=O)c3cccs3)cc2c1 (stereo unspecified),0%
22,CN=C(c1ccccc1)c1c(C)cccc1C,-0.14%
23,C[n+]1ccc(/C=C/c2c[nH]c3ccccc23)cc1,5.81%
24,CCOC(=O)c1c(NC(=S)NC(=O)c2ccco2)sc2c1CCCC2,-0.19%
